Here are results for 29 molecules from PubChem BioAssay AID720555 (National Center for Advancing Translational Sciences (NCATS), 2013).

Results filed as inconclusive are left out. The source made the active and inactive calls. Calls come from the whole dose curve; as a rule, active = well fitted inhibition curve with a large enough effect; inconclusive = small, poorly fitted or top-dose-only effect; inactive = no such curve, though single readings can be large or run the other way.

For this experiment, the target named is RecQ-like DNA helicase BLM (Homo sapiens) (UniProt P54132). As to the kind of experiment: qHTS for Inhibitors of Bloom's syndrome helicase (BLM): Helicase DNA unwinding fluorescent orthogonal confirmatory assay for SAR. The following applies: fluorescence, orthogonal confirmation; series mostly up to 55.6 µM. In outline: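 Purified BLM unwound a fluorescently labelled DNA substrate at room temperature in pH 7.5 Tris buffer with 2mM ATP and 2mM MgCl2. Products were resolved on native 15% gels. Loss of single-stranded product band, normalised to no-inhibitor and no-enzyme controls, indicates inhibition.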
Chain of RecQ-like DNA helicase BLM (Homo sapiens) (P54132 whole entry, looked up): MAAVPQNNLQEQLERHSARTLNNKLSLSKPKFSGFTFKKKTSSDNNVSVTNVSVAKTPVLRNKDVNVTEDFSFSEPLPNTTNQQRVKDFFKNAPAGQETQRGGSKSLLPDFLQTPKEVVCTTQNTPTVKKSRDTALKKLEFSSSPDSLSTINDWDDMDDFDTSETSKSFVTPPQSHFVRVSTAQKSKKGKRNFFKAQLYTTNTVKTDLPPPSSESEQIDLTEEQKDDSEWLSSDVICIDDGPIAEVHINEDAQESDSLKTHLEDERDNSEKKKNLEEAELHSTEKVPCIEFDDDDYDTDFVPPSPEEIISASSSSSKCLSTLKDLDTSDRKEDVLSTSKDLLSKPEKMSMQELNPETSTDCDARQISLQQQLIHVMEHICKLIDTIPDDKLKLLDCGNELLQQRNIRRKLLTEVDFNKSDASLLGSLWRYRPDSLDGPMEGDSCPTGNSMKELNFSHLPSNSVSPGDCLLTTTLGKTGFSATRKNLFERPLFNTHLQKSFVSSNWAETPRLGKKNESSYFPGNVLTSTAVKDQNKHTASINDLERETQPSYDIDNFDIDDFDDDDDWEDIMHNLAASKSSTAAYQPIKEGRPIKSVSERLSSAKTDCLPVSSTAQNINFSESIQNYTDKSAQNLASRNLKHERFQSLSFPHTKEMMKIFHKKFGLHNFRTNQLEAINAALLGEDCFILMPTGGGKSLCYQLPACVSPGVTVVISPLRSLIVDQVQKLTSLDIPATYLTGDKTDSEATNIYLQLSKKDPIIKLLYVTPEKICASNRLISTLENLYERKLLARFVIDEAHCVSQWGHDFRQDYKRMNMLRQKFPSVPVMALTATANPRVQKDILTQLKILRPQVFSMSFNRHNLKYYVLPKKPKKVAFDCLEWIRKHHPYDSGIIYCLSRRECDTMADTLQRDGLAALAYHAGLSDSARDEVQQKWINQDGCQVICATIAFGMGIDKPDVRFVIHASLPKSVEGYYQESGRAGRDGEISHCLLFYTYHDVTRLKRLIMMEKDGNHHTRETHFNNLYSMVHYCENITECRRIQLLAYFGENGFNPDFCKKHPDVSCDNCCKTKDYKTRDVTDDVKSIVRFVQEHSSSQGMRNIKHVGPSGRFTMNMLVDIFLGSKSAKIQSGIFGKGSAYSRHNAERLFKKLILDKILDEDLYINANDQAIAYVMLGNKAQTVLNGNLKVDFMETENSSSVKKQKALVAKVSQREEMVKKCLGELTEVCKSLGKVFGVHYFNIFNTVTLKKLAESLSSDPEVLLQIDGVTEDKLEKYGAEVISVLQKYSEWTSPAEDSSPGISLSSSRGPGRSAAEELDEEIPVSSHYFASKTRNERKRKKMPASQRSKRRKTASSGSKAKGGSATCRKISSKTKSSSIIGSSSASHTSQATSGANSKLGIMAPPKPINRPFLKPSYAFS
In general terms: Quantitative high-throughput screening tests each substance at several concentrations.
Take `O=C(Nc1cc(F)cc(F)c1)Nc1nnc(-c2ccncc2)s1`: the Potency is 15.8 µM (active). For `O=C(Nc1ccc(Cl)c([N+](=O)[O-])c1)Nc1nnc(-c2ccc(F)cc2)s1` the value was 2.24 µM (active). In the case of `N#Cc1cc(NC(=O)Nc2nnc(-c3ccncc3)s2)ccc1Br` it was 0.501 µM (active); in that of `O=C(Nc1ccc(Cl)c(Cl)c1)Nc1nnc(-c2ccncc2)s1`, 1.58 µM (active); in that of `O=c1c(Nc2ccc(Br)c(Br)c2)c(Nc2nnc(-c3ccncc3)s2)c1=O`, 6.31 µM (active). In the case of `O=C(NCc1ccccc1)Nc1nnc(-c2ccncc2)s1` it was “inactive”. For `CC(=O)c1ccc(NC(=O)Nc2nnc(-c3ccncc3)s2)cc1`, the Potency entry was “inactive”. Turning to `Cc1ccc(-c2nnc(NC(=O)Nc3ccc4ccccc4c3)s2)cc1`, the Potency entry is “inactive”.

As to `O=C(Nc1ccc(Cl)c(C(F)(F)F)c1)Nc1cccc(-c2ccncc2)n1`, the Potency was 20 µM (active). For the molecule `Cc1cc(NC(=O)Nc2nnc(-c3ccncc3)s2)ccc1-c1cn[nH]c1`, the Potency was 11.2 µM (active). As to `S=C(Nc1ccc(Cl)c(Cl)c1)Nc1nnc(-c2ccncc2)s1`, the Potency was 3.98 µM (active). As to `N#Cc1ccc(NC(=O)Nc2nnc(-c3ccncc3)s2)cc1`, the Potency is 7.94 µM (active). In the case of `O=C(Nc1ccc(F)c(C(F)(F)F)c1)Nc1nnc(-c2cccnc2)s1` it was 3.55 µM (active).

As to `O=C(Nc1ccc(Br)c(Br)c1)Nc1cccc(-c2ccncc2)n1`, the Potency was 0.891 µM (active). With `O=C(Nc1ccc(Cl)c(Cl)c1)Nc1nnc(N2CCNCC2)s1`, the Potency entry was “inactive”. For `O=C(Nc1ccc(Cl)c(Cl)c1)Nc1ncc(-c2ccncc2)s1` the value was “inactive”. `N#Cc1ccc(NC(=O)Nc2nnc(-c3ccncc3)s2)c(Cl)c1`: the Potency was 11.2 µM (active). Take `O=C(Nc1ccc(F)c(C(F)(F)F)c1)Nc1cccc(-c2ccncc2)n1`: the Potency is 4.47 µM (active). `Cc1cc(NC(=O)Nc2nnc(C3CCCCC3)s2)ccc1Cl`: the Potency entry is “inactive”. In the case of `CC(C)(C)c1ccc(-c2nnc(NC(=O)Nc3ccc4ccccc4c3)s2)cc1` it was “inactive”; in that of `O=C(Nc1ccc2ccccc2c1)Nc1nnc(Br)s1`, “inactive”. As to `COc1ccc(NC(=O)Nc2ccc(-c3nc4ccccc4[nH]3)cc2)cc1OC`, the Potency entry was “inactive”. On to `O=C(Nc1ccc(Br)c(Br)c1)Nc1nnc(-c2cccnc2)s1`, for which the Potency was 3.55 µM (active). For `COc1ccc(-c2nnc(NC(=O)Nc3ccc4ccccc4c3)s2)cc1OC` the value was “inactive”. For `O=C(Nc1ccc(-n2cncn2)c(F)c1)Nc1nnc(-c2ccncc2)s1` the value was 14.1 µM (active). In the case of `O=C(Nc1cc(C(F)(F)F)cc(C(F)(F)F)c1)Nc1nnc(-c2ccncc2)s1` it was 12.6 µM (active); in that of `O=C(Nc1ccc(-c2nc3ccccc3[nH]2)cc1)Nc1ccc2c(c1)CCCO2`, “inactive”; in that of `CC(C)(C)NC(=O)Nc1nnc(-c2ccncc2)s1`, “inactive”.

As to `O=C(Nc1ccc(Cl)c(Cl)c1)Nc1nc(-c2ccncc2)cs1`, the Potency was 28.2 µM (active).
